KB-3-1 tox – qHTS assay for MDR1-selective chemotherapeutics: Primary screen using the parental adenocarcinoma cell KB-3-1. KB-3-1 viability, CellTiter-Glo ATP luminescence, 72 h. Potency, µM (top dose mostly 46.1 µM), actives largely listed as cytotoxic. hit rate 1.4% among 400,000. AID 1347075, 2019; also: nearly all actives have a fitted effect of over 60% in size
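Screening of KB-3-1 cells (DMEM, 10% FBS, phenol-red free) ran from lowest to highest compound concentration; after 72 h at 37 °C viability was read luminescently and curves fitted.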
HT1080NT lethal – qHTS for induction of synthetic lethality in tumor cells producing 2HG: qHTS for the HT-1080-NT fibrosarcoma cell line; HT-1080-NT fibrosarcoma viability, CellTiter-Glo ATP luminescence, 48 h; hit rate 1.6% among 360,000; Potency, µM (titrated, usually from 46.1 µM), for the others: at the top dose activity, negative = less viability, most hits filed as cytotoxic; AID 686970, 2013;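 also: NT is the 2HG producing partner of a matched IDH1 knockdown line; 0% = DMSO-treated cells and -100% = media-only wells without cells; nearly all actives have a fitted effect of over 55% in size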
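Read-out is CellTiter-Glo luminescence after 10 minutes at room temperature, following 48 hours' compound treatment of HT-1080-NT cells (750 cells/well, RPMI, 5% FBS, 37 degrees C).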
TDP1 cell noCPT – qHTS for Inhibitors of human tyrosyl-DNA phosphodiesterase 1 (TDP1): qHTS in cells in absence of CPT; DT40 Tdp1-/- hTDP1 cells, no CPT, ATP luminescence, 48 h; hit rate 15% among 420,000; Potency, µM (titrated, usually from 46.2 µM), without a hit: top-dose activity change, negative = growth inhibition, hits mostly inhibitors; AID 686978, 2013; also: nearly all actives have a fitted effect of over 55% in size
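Camptothecin absent (DMSO only). Human TDP1-complemented DT40 knockout cells, 400 cells/well, 37 °C for minimum 48 hr; ATP measured via CellTiter-Glo, 30 min dark incubation, luminescence.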
TDP1 cell CPT – qHTS for Inhibitors of human tyrosyl-DNA phosphodiesterase 1 (TDP1): qHTS in cells in presence of CPT; chicken DT40 Tdp1-/-;hTDP1 cells + 20 nM CPT, ATP luminescence, 48 h; Potency, µM (titrated, usually from 46.2 µM), for the others: at the top dose activity change, negative = growth inhibition, hits mostly inhibitors; hit rate 12% among 420,000; AID 686979, 2013; also: nearly all actives have a fitted effect of over 55% in size
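Cell growth measured by CellTiter-Glo luminescence after a minimum 48 h, 37 C compound exposure with 20 nM CPT in Tdp1-knockout DT40 cells stably expressing hTDP1, seeded 400/well; qHTS titration format.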
KB-V1 cytotox – qHTS assay for MDR1-selective chemotherapeutics: Primary screen using the drug-selected MDR subline cells KB-V1 | KB-V1 MDR cells viability, CellTiter-Glo, 72 h | Potency, µM (titrated, usually from 46.1 µM), hits mostly cytotoxic | hit rate 3.4% among 400,000 | AID 1347076, 2019; also: nearly all actives have a fitted effect of over 60% in size
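KB-V1 cells (P-gp-expressing MDR subline of KB-3-1) in phenol-red-free DMEM with 10% FBS were exposed to library compounds over a concentration series for 72 h at 37 degrees C. Viability read by CellTiter-Glo luminescence; concentration-effect curves fitted after normalization.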
HT1080 IDH1KD tx – qHTS for induction of synthetic lethality in tumor cells producing 2HG: qHTS for the HT-1080-IDH1KD cell line; AID 686971, 2013; Potency, µM (top dose mostly 46.1 µM), inactives show at the highest dose activity, negative = toxicity, most hits filed as cytotoxic; HT-1080 IDH1 knockdown viability, ATP luminescence, 48 h; hit rate 2% among 360,000;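 also: 0% = DMSO wells and -100% = cell-free medium wells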
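Assay cells: HT-1080 with IDH1 knockdown, 750 per well, RPMI/5% FBS. Exposure: 48 h at 37 °C following 2 h pre-incubation. Read: CellTiter-Glo luminescence; fitted concentration-response, curve class assigned.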
* marks the source's active call; other numbers are inactive results; i = inactive; ? = inconclusive; / = not tested or not shown; [ ] = remark or other dose. Rows were chosen to be rich in hits. Some 19% of all compounds tested hit in one or more screens of this group. Calls follow the shape of the dose curve; as a rule, active = well fitted curve in the direction sought with a large enough effect; inconclusive = small, poorly fitted or top-dose-only effect, or another doubt; inactive = no such curve, though single readings can be large; an effect the other way counts as inactive or inconclusive. Unless noted, % is scaled to controls: 0 for no effect and ±100 for the full control effect; potency is read from the fitted curve at half-maximal effect.

SMILES	KB-3-1 tox	HT1080NT lethal	TDP1 cell noCPT	TDP1 cell CPT	KB-V1 cytotox	HT1080 IDH1KD tx
O=C(NNC(=S)Nc1ccccc1)c1ccc2ncccc2c1	i	12.3%	-24.4%	-0.2%	i	20.3%
COc1ccc(NC(=O)NCc2cccnc2)c(OC)c1	i	-1.2%	1.7%	0.2%	i	4.8%
O=C(COc1cccc2ccccc12)N1CCN(c2ccccc2)CC1	i	-8.6%	?	?	?	-3.5%
Cc1onc(-c2ccc3c(c2)OCO3)c1-c1ccc2[nH]ccc2c1	?	-21.1%	16.4µM*	18.4µM*	?	?
O=C(NC(CSCc1ccccc1)C(=O)N/N=C/c1ccc(O)cc1O)c1ccc([N+](=O)[O-])cc1 (stereo not drawn)	?	2.82µM*	4.47µM*	7.08µM*	i	0.891µM*
Cc1ccc(-c2nc3ccccc3n2C(C)C(=O)NC(C)(C)C)cc1 (stereo not drawn)	i	16.1%	-16.8%	9.4%	i	8.9%
CC1CN(C(=O)c2ccccc2)c2ccccc2NC1=O (stereo not drawn)	i	5.6%	3.4%	-5.5%	i	5.5%
N#Cc1ccccc1OCC(=O)NCc1ccccc1CN1CCCC1	i	-2.9%	-23.4%	-9.4%	i	-0.8%
Cc1cc(OC(C)C)c2c(-c3ccccc3)cc(=O)oc2c1	i	-6.0%	?	23.1µM*	?	0.5%[9.24 µM]
COc1ccc(C(O)c2nc(-c3cc4ccccc4o3)cs2)cc1 (stereo not drawn)	?	2.0%	?	?	?	6.1%
CN(C)Cc1ccc(CNC(=O)COc2ccc3ccccc3c2)cc1	i	-16.7%	?	-26.6%	i	1.3%
CCOc1ccccc1C1CC(=O)NC(SCC(=O)Nc2nccs2)=C1C#N (stereo not drawn)	i	-8.3%	?	?	i	-25.0%
O=C(CSCc1ccc(Cl)cc1)N1CCOCC1	i	12.0%	-7.9%	-4.7%	i	2.0%
CCC1CCCCN1C(=O)Cn1c(=O)oc2cc(S(=O)(=O)N3CCCCC3)ccc21 (stereo not drawn)	i	/	-26.0%	-25.8%	i	/
C=CCn1c(-c2ccc(C)cc2)nc2ccccc21	i	-8.1%[9.24 µM]	20.6µM*	14.6µM*	i	?
Nc1ccc(C(=O)O)c(O)c1	?	2.1%	0.1%	4.3%	i	-1.2%
CCCCC[C@@H](C)N1C[C@@H](COCc2ccccc2)Oc2cc(N3CCC[C@H]3CO)ccc2S1(=O)=O	i	?	?	?	i	?
CCN(CC)C(=O)CSc1nnc2nnc3cc(C)ccc3n12	i	3.8%	-4.3%	8.2%	20.6µM*	-6.0%
Cn1c(SCc2c(Cl)cccc2Cl)nc(C(F)(F)F)cc1=O	i	5.4%	-69.1%	?	i	-5.1%
CC(C)(C)[C@H]1CCC(=O)N(CCSc2ccc(Br)cc2)CC1	i	/	22.4µM*	?	?	/
CCOc1cc(C2NC(=O)N(C)C(C)=C2[N+](=O)[O-])ccc1OC(C)=O (stereo not drawn)	i	9.6%	2.3%	-6.9%	i	-3.2%
COc1ccc(NC(=O)c2cc(-c3ccncc3)nc3ccc(Br)cc23)cc1OC	?	1.5%	20.6µM*	?	i	3.4%
O=C(CC(=O)c1c(F)cccc1Cl)c1ccccc1O	i	?	11.6µM*	?	?	?
Cc1ccccc1-n1cc(C(=O)c2cc(Cl)ccc2O)cc(C#N)c1=O	?	-0.2%	11.6µM*	?	14.6µM*	-0.8%
C(=N\n1cnnc1)/c1cn(Cc2ccccc2)c2ccccc12	i	-29.8%	-21.6%	-11.7%	14.6µM*	?
SMILES	KB-3-1 tox	HT1080NT lethal	TDP1 cell noCPT	TDP1 cell CPT	KB-V1 cytotox	HT1080 IDH1KD tx
CC(=O)N1c2ccc(S(=O)(=O)N(C)CC(=O)Nc3ccccc3C)cc2CC1C (stereo not drawn)	i	3.7%	-8.5%	-26.3%	i	6.0%
COc1cc(/C=N/NC(=O)c2ccccc2NS(=O)(=O)c2cccs2)ccc1O	i	-2.8%	-6.9%	0.0%	i	-3.2%
COc1ccc(S(=O)(=O)N2CC3CCCN3c3cc(C(F)(F)F)ccc32)cc1 (stereo not drawn)	?	-12.8%	?	20.6µM*	?	-10.4%
Oc1ccc(/C=N/N2CCCCC2)c(O)c1O	i	6.7%	10.3µM*	5.8µM*	i	3.1%
O=C1CC[C@H](OCc2ccccc2)CCN1[C@H](CSc1ccccc1)Cc1ccccc1	i	1.6%	?	-26.8%	?	-0.6%
CCCCCCCNC(=O)C1(CC2CC(c3cccc(Br)c3)=NO2)CCNCC1 (stereo not drawn)	?	?	16.4µM*	13µM*	?	?
Cn1c(=O)c2c(nc(NCC3CCCO3)n2Cc2cccc(Br)c2)n(C)c1=O (stereo not drawn)	i	-0.7%	14.6µM*	?	?	-23.3%
C/C(=N\NC(=S)NCCc1ccccc1)c1cccc(Br)c1	i	-3.1%	?	?	?	0.0%
O=C(COc1cccc2c1CCN(Cc1ccccc1F)C2=O)N1CCCCC1	i	-27.3%	20.6µM*	?	?	?
COc1ccc(OC)c(C(=O)Cn2nnc(-c3ccc(N4CCOCC4)cc3)n2)c1	20.6µM*	1.1%	0.6%	-8.3%	i	7.3%
Cc1cc(-n2cnc3c(=O)[nH]cnc32)ccc1N	i	6.8%	-3.1%	-1.7%	i	13.4%
Cc1cc(F)ccc1NC(=O)c1cc(S(=O)(=O)N2CCc3ccccc32)cn1C	i	5.8%	25.9µM*	?	?	-13.6%
CCC(C(=O)Nc1cccc(C#N)c1)n1c(=O)c(-c2ccccc2NC(C)=O)nc2ccccc21 (stereo not drawn)	?	/	13µM*	23.1µM*	i	/
CCOc1cc(/C=C\[N+](=O)[O-])ccc1OCC(=O)N1CCOCC1	i	?	2.31µM*	2.59µM*	?	18.4µM*

Bioassay records from PubChem BioAssay.
